Measured values reported in PubChem BioAssay (EPA / NIEHS).
Activity calls are given as the source filed them. Rule for the calls: active = hit-call score of the fitted dose curve at least 0.9, where 1 is the maximum; inactive = score below 0.9.

Assay: CCTE_Simmons_MITO_basal_resp_rate: CCTE's HepG2 Seahorse XF Respirometric Screening Assay at Basal Respiratory State, Simmons Lab (AID 2284001)
Settings: actives raise or lower the signal
Procedure: CCTE_Simmons_MITO is cell-based, respirometric assay using HepG2 cells and a Seahorse XF Analyzer to measure oxygen consumption rates over four temporal phases spanning a total of 72 minutes: pre-injection (pre-treatment), basal (following test compound injection), maximal (following FCCP uncoupler injection), and inhibited (following rotenone/antimycin A injection)CCTE_Simmons_MITO_basal_resp_rate is one of 4 assay components calculated from the CCTE_Simmons_MITO assay. It is designed to make measurements of basal respiration using a form of respirometric reporter, as detected with […] signals by Seahorse XF96 technology. Data from the assay component CCTE_Simmons_MITO_basal_resp_rate was analyzed at the endpoint, CCTE_Simmons_MITO_basal_resp_rate_OCR, with bidirectional fitting relative to DMSO as the negative control and baseline of activity. Using a type of respirometric reporter, measures of basal respiration for gain or loss-of-signal activity can be used to understand cellular oxygen consumption as it relates to cellular respiration. To generalize the intended target to other relatable targets, this assay endpoint is annotated to the mitochondria intended target family, where the subfamily is respiration.
Test chemicals were administered as a titrated series of 7 concentrations from 125 nM up to 100 uM [final] prior to kinetic endpoint detection at 6 minute intervals [3 min mix followed by 3 minutes measure] for 72 minutes. Three biological replicates of technical singles were run for every chemical concentration tested. Dimethylsulfoxide [DMSO] was used as the vehicle control. The electron transport chain inhibitor fenpyroximate was used as the positive control for decreased basal respiration and was administered as a titrated series of 6 concentrations from 250 nM up to 2.75 uM [final] with technical triplicates for the top concentration only. The uncoupler 2,4-dintirophenol was used as the positive control for increased basal respiration and was administered as a titrated series of 6 concentrations from 938 nM up to 40 uM [final] with technical triplicates for the top concentration only. A Seahorse XF Analzyer is required to measure the response.

Structure (SMILES) | AC50 | outcome
CCOP(=S)(Oc1cnc(C(C)(C)C)nc1)OC(C)C (configuration not stated) | 59.3 µM (active) | 
CSC1=N[C@@](C)(c2ccccc2)C(=O)N1Nc1ccccc1 | 50 µM (active) | 
C[Si](Cn1cncn1)(c1ccc(F)cc1)c1ccc(F)cc1 | 13.9 µM (active) | 
CC(COc1ccc(Oc2ccccc2)cc1)Oc1ccccn1 (configuration not stated) |  | inactive
CC(C)N(C(=O)SCC(Cl)=C(Cl)Cl)C(C)C |  | inactive
C#CCC1=C(C)C(OC(=O)C2C(C=C(C)C)C2(C)C)CC1=O (configuration not stated) | 34.9 µM (active) | 
CC(C)=CC1C(C(=O)OCN2C(=O)C3=C(CCCC3)C2=O)C1(C)C (configuration not stated) | 42.5 µM (active) | 
CCc1cccc(CC)c1N(COC)C(=O)CCl | 36.6 µM (active) | 
CCOP(=S)(OCC)SCCSCC |  | inactive
N#CSCSC#N | 32.6 µM (active) | 
CCCOCC(=Nc1ccc(Cl)cc1C(F)(F)F)n1ccnc1 |  | inactive
FC(F)C(F)(F)OCC(Cn1cncn1)c1ccc(Cl)cc1Cl (configuration not stated) | 12.8 µM (active) | 
CCC(CC)Nc1c([N+](=O)[O-])cc(C)c(C)c1[N+](=O)[O-] | 24.8 µM (active) | 
CCC(=O)Nc1ccc(Cl)c(Cl)c1 | 41.1 µM (active) | 
CCc1cccc(C)c1N(C(=O)CCl)C(C)COC (configuration not stated) | 23.7 µM (active) | 
C=C(C)[C@H]1Cc2c(ccc3c2O[C@@H]2COc4cc(OC)c(OC)cc4[C@@H]2C3=O)O1 | 0.108 µM (active) | 
CC[C@H](C)[C@H]1O[C@]2(C=C[C@@H]1C)C[C@@H]1C[C@@H](C/C=C(\C)[C@@H](O[C@H]3C[C@H](OC)[C@@H](O[C@H]4C[C@H](OC)[C@@H](NC)[C@H](C)O4)[C@H](C)O3)[C@@H](C)/C=C/C=C3\CO[C@@H]4[C@H](O)C(C)=C[C@@H](C(=O)O1)[C@]34O)O2 | 25.7 µM (active) | 
CN(C)[C@@H]1C(=O)C(C(N)=O)=C(O)[C@@]2(O)C(=O)C3=C(O)c4c(O)cccc4[C@@](C)(O)[C@H]3[C@H](O)[C@@H]12 |  | inactive
CON=C(C(=O)OC)c1ccccc1CON=C(C)c1cccc(C(F)(F)F)c1 | 8.73 µM (active) | 
CCCCOC(=O)[C@@H](C)Oc1ccc(Oc2ccc(C#N)cc2F)cc1 |  | inactive
CCCSP(=O)(OCC)SCCC | 32.8 µM (active) | 
CCOP(=O)(NC(C)C)Oc1ccc(SC)c(C)c1 (configuration not stated) |  | inactive
COP(=O)(OC)OC(Br)C(Cl)(Cl)Br (configuration not stated) |  | inactive
CCCSP(=O)(OCC)Oc1ccc(Br)cc1Cl (configuration not stated) |  | inactive
CC1(C(=O)Nc2ccc(O)c(Cl)c2Cl)CCCCC1 | 29.8 µM (active) | 
CC(C1CC1)C(O)(Cn1cncn1)c1ccc(Cl)cc1 (configuration not stated) | 35.3 µM (active) | 
O=[N+]([O-])c1cc(C(F)(F)F)c(Cl)c([N+](=O)[O-])c1Nc1ncc(C(F)(F)F)cc1Cl | 14.2 µM (active) | 
